# Test results published in PubChem BioAssay (NCI).
# Compounds without any hit were thinned out: in the full panel of roughly 83,000, 20% have a hit.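 Testing used 96-well plates and a 48-hour single-concentration exposure. Example: -40 means 40% of the starting cells died.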 Values without a mark were called inactive. Activity calls are given as the source filed them. Rule for the calls: active = growth percent below 10; inactive = the rest.
# Key:
# Test in all cases: NCI-60 one-dose screen, 48 h (100 = growth as untreated, 0 = no growth, -100 = all killed)
# Details in all cases: 10 µM unless noted
# [1] = tested on: NCI-H23 lung
# [2] = tested on: NCI-H226 lung
# [3] = tested on: NCI-H322M lung
# [4] = tested on: HOP-62 NSCLC
# [5] = tested on: NCI-H460 lung
# [6] = tested on: HOP-92 NSCLC
# [7] = tested on: NCI-H522 lung
# [8] = tested on: A549/ATCC NSCLC
# [9] = tested on: 786-0 renal
# [10] = tested on: COLO 205 colon
# [11] = tested on: DU-145 prostate
# [12] = tested on: K-562 leukemia
# [13] = tested on: MALME-3M melanoma
# [14] = tested on: MDA-MB-231 breast
# [15] = tested on: RXF 393 renal
# [16] = tested on: SF-268 CNS
# [17] = tested on: SF-295 CNS
# [18] = tested on: SF-539 CNS
# [19] = tested on: UACC-257 melanoma
# [20] = tested on: M14 melanoma
SMILES,growth [1],growth [2],growth [3],growth [4],growth [5],growth [6],growth [7],growth [8],growth [9],growth [10],growth [11],growth [12],growth [13],growth [14],growth [15],growth [16],growth [17],growth [18],growth [19],growth [20]
COc1ccc2c(c1)c(-c1nc(-c3c[nH]c4ncccc34)cs1)cn2CCN1CCOCC1,57.3%,49.7%,57.3%,27.4%,40.8%,28.8%,44.5%,51.2%,55.5%,61.6%,45.3%,38.3%,71%,51%,53.7%,60.9%,62%,48.2%,92.1%,49.4%
CCOP(=O)(NC[C@H]1O[C@](O)(CO)[C@@H](O)[C@@H]1O)OCC,97.4%,75.9%,112%,91%,105%,93.1%,88.3%,96.6%,99.8%,102%,105%,97.5%,89.1%,94.3%,96.4%,94.4%,104%,96.3%,98.4%,93.1%
CC(=O)O[C@H](C[C@H](C(C)C)N(C)C(=O)[C@@H](NC(=O)[C@H]1CCCCN1C)C(C)C)c1nc(C(=O)N[C@@H](Cc2ccccc2)C[C@H](C)C(=O)O)c(CCOCc2ccccc2)s1,24.3%,-56.8% (active),33.5%,29.6%,5.98% (active),5.5% (active),-47.4% (active),13%,7.14% (active),-42% (active),-9.34% (active),7.14% (active),23.3%,9.48% (active),18.3%,11.6%,-19.8% (active),-31.5% (active),54.5%,-29.4% (active)
C[C@]12CCc3sc(-c4ccccc4O)nc3C1=CC[C@@H]1[C@@H]2CC[C@]2(C)C(=O)CC[C@@H]12,103%,108%,101%,98.9%,108%,115%,99.3%,103%,102%,108%,107%,95.8%,102%,103%,107%,100%,100%,105%,107%,106%
COC(=O)[C@@H](C)C[C@H](Cc1ccccc1)NC(=O)c1csc([C@@H](C[C@H](C(C)C)N(C)C(=O)[C@@H](NC(=O)C23CC(NC(C)=O)(C2)C3)C2CC2)OC(C)=O)n1,60.2%,107%,105%,67.9%,36.6%,38.5%,2.4% (active),93.5%,65%,32.5%,61.6%,14.2%,56.4%,57.9%,36.9%,55.6%,82%,42.4%,46.2%,41%
CCCCCCCCCCCCNC(c1ccccc1)C(O)c1ccccc1 (stereo not given),78.7%,103%,88.2%,90.3%,93.4%,80.7%,69.1%,84.7%,79.3%,-30.7% (active),83.5%,24.1%,68.3%,39.9%,59%,79%,107%,87.9%,99.9%,93.3%
NC(=O)C(Br)c1ccccc1 (stereo not given),89.9%,88.7%,99.6%,103%,108%,99.6%,53.5%,91.8%,107%,103%,103%,84.3%,74.9%,87.8%,104%,79.6%,97%,109%,83.3%,73.3%
CCn1nccc1NC(=O)C(=O)c1cn(Cc2ccc(F)cc2)c2cccc(OC)c12,95.8%,75.1%,102%,75.9%,98.2%,46.6%,57.3%,92.4%,72.7%,106%,106%,79.9%,109%,91.9%,90.1%,98.1%,106%,98.1%,97.6%,88.1%
CCCCCCCCCCCCCC[P+](CCCCCC)(CCCCCC)CCCCCC,-39.3% (active),-1.45% (active),-11.9% (active),-2.18% (active),-59.4% (active),-67.1% (active),-71.4% (active),-35% (active),-65.8% (active),-65.4% (active),-100% (active),39%,-83.9% (active),-38.3% (active),-97.7% (active),-4.6% (active),-68.4% (active),5.67% (active),-34.6% (active),-36.5% (active)
Cc1ccc(C(Cc2ccccc2)NCCO)cc1 (stereo not given),101%,97.2%,96.4%,80.3%,105%,74.8%,52.3%,69.2%,80.8%,82.1%,104%,104%,97.2%,103%,99.2%,98%,98.3%,85.1%,92%,87%
CCCCCN(CCCCC)CC(O)c1cc(Cl)ccc1OC (stereo not given),37.6%,65.2%,62.2%,4.36% (active),15.4%,-6.26% (active),21.4%,42.2%,24.7%,13.3%,40.1%,14.8%,66.9%,18.8%,30.7%,42.3%,23.9%,53.2%,47.4%,23.1%
CC(=O)O[C@H](C[C@H](C(C)C)N(C)C(=O)[C@@H](NC(=O)[C@H]1CCCN1C)C(C)C)c1nc(C(=O)N[C@@H](Cc2ccccc2)C[C@H](C)C(=O)O)c(C)s1,30.3%,54.8%,52%,29.7%,5.67% (active),16.5%,-24.7% (active),13.3%,22.4%,-63.2% (active),15.3%,9.54% (active),53.9%,15.1%,61.6%,29.9%,11%,-3.18% (active),38.2%,4.87% (active)
CC12CCC(O)CC1=CCC1C2CCC2(C)C(O)CCC12 (stereo not given),111%,90%,101%,103%,101%,85.4%,94.8%,109%,103%,106%,105%,115%,102%,105%,101%,102%,96.2%,98.9%,110%,106%
Cc1cc(C)cc(Nc2nc3c(s2)CC[C@@]2(C)C3=CC[C@@H]3[C@@H]2CC[C@]2(C)C(=O)CC[C@@H]32)c1,76.9%,49.9%,79.9%,90%,49.5%,70.7%,66.1%,72.9%,31%,92.5%,41.2%,17.1%,79.6%,77.5%,-7.45% (active),67.4%,42.9%,23%,87.9%,83.4%
CCOC(=O)[C@@H](C)C[C@H](Cc1ccccc1)NC(=O)c1csc([C@@H](C[C@H](C(C)C)N(C)C(=O)[C@@H](NC(=O)[C@H]2CCCCN2C)C(C)(C)C)OC(C)=O)n1,24.5%,55.2%,27.3%,11.8%,6.23% (active),28.5%,-40.3% (active),10.3%,4.58% (active),-75.6% (active),2.47% (active),5.06% (active),62.4%,-5.5% (active),23.8%,24.9%,-8.4% (active),-13.6% (active),41.7%,-14.6% (active)
